Assay outcomes deposited in PubChem BioAssay by National Center for Advancing Translational Sciences (NCATS).
AMA1 RON2 block: disrupts binding of P. falciparum AMA1 to RON2. 0.2% of 360,000 active. Potency, µM (top dose mostly 58.2 µM), without a hit: top-dose activity change, negative = inhibition, usual class: inhibitors. AlphaScreen AMA1-biotinylated RON2 peptide binding;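 also: potency is read from the fitted curve at half-maximal effect; 0% = vehicle wells and -100% = peptide control; nearly all actives have a fitted effect of over 45% in size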
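AMA1 (3D7) with his tag at 25 nM final met compounds first, then biotinylated RON2 peptide at 25 nM; detection used donor plus acceptor beads, 10 µg/mL apiece, read by AlphaScreen after 30 min at room temperature.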
Shiga inhibitor: blocks Shiga toxin action in Vero cells; 9.2% of 290,000 active; Vero cells, Shiga toxin protein synthesis inhibition reporter; inhibition, % at 38.7 µM; in the data active = inhibition mostly above about 28%, no sharp cut-off; inactive = mostly below about 43%; also: 0% is about no effect
AmpC no deterg: inhibitors of E. coli AmpC beta-lactamase without detergent | AmpC nitrocefin hydrolysis, absorbance 480 nm, 0.0001% Triton | 0.52% of 330,000 active | Potency, µM (top dose mostly 57.1 µM), for the others: at the highest dose activity change, negative = inhibition, actives largely listed as inhibitors | P00811;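 also: potency is read from the fitted curve at half-maximal effect; plate controls were no compound for no effect and no enzyme for full effect; nearly all actives have a fitted effect of over 20% in size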
Target sequence (P00811 whole entry, looked up): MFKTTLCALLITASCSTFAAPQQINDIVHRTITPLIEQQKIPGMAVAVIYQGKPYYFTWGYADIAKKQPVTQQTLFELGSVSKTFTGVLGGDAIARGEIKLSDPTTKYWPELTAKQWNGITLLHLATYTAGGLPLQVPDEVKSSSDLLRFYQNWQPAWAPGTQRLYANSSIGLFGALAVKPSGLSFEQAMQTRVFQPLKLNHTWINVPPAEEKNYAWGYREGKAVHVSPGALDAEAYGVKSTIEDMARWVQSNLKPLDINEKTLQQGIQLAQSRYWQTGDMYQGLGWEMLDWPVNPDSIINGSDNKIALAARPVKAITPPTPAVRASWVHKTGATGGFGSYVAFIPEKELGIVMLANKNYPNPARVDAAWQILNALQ
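AmpC (5.3 nM in the dispensed reagent) in 20 mM phosphate pH 7.0 with 0.01% (detergent screen) or 0.0001% Triton X-100 was preincubated with compounds for 15 min at room temperature. Nitrocefin was then added from an 800 uM solution, and hydrolysis was followed at 480 nm.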
SARS PLpro yeast: blocks SARS-CoV papain-like protease in a yeast assay; S. cerevisiae expressing SARS-CoV PLpro, growth rescue; Potency, µM (series often up to 32.9 µM), for the others: at the top dose activity, positive = growth rescue, hits mostly activators; 0.19% of 330,000 active; calls by dose curve; also: potency is read from the fitted curve at half-maximal effect; 0% is about no effect; nearly all actives have a fitted effect of over 55% in size
AmpC detergent: blocks E. coli AmpC beta-lactamase in detergent assay; P00811; AmpC hydrolysis of nitrocefin, absorbance 480 nm, 0.01% Triton; Potency, µM (top dose mostly 114 µM), for inactives: top-dose activity change, negative = inhibition, hits mostly inhibitors; 0.041% of 370,000 active;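 also: potency is read from the fitted curve at half-maximal effect; 0% = no-compound wells and -100% = no-enzyme wells; nearly all actives have a fitted effect of over 25% in size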
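AmpC (5.3 nM in the dispensed reagent) in 20 mM phosphate pH 7.0 with 0.01% (detergent screen) or 0.0001% Triton X-100 was preincubated with compounds for 15 min at room temperature. Nitrocefin was then added from an 800 uM solution, and hydrolysis was followed at 480 nm.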
CHX counter: counter-screen for Shiga toxin inhibitors: cycloheximide protein synthesis inhibition; cell reporter, cycloheximide protein synthesis inhibition counterscreen; max response, %; 12% of 300,000 active; in the data active = max response mostly above about 13%, no sharp cut-off; inactive = mostly below about 14%; also: read at 38.3 µM for the half of the compounds with a filed dose; 0% is about no effect
Numbers without * were called inactive; ? = inconclusive; nt = not tested or not shown; [ ] = another dose, or the depositor's remark. This is one part of a sample in which hits are shown more often than they occur. Unless noted, calls follow the shape of the dose curve; as a rule, active = well fitted curve in the direction sought with a large enough effect; inconclusive = small, poorly fitted or top-dose-only effect, or another doubt; inactive = no such curve, though single readings can be large; an effect the other way counts as inactive or inconclusive.

SMILES	AMA1 RON2 block	Shiga inhibitor	AmpC no deterg	SARS PLpro yeast	AmpC detergent	CHX counter
CCCCSc1nc2c(cnn2-c2ccc(F)cc2)c(=O)[nH]1	-7%	-6	40µM*	8%	?	-4
COc1c(C)cccc1C(=O)NC(=S)Nc1ccc2c(c1)Cc1ccccc1-2	-4%	-11	-5%	-8%	?	-3
O=C(Nc1ccc(F)c(F)c1)C(c1ccccc1)N1Cc2ccccc2C1=O (stereo not given)	nt	nt	nt	nt	19%	nt
COc1cccc(-n2ccnc2SCC(=O)N2CCc3ccccc32)c1	-3%	-4	-2%	0%	?	-1
O=C(NC(=S)Nc1ccccc1Br)C1CCCC1	45%	143*	-30%	5%	4%	38*
COc1ccc(N(CC(=O)NC2CCCC2)C(=O)Cn2nnc(-c3ccc(OC)c(OC)c3)n2)cc1	-10%	-25	48%	2%	-1%	-3
O=c1n(Cc2ccccc2Cl)nc2n1-c1ccccc1SC2	3%	40*	-37%	-2%	-6%	48*
CCCSc1nc2c(cnn2-c2ccc(Cl)cc2)c(=O)[nH]1	-8%	4	-15%	-1%	?	-3
O=S(=O)(N/N=C/c1cn(Cc2ccccc2)c2ccccc12)c1ccccc1	-19%	51*	-31%	-4%	11%	15
COc1cc(C)c(NC(=O)COc2ccc3c(c2)OCO3)cc1C	1%	49*	-2%	-1%	0%	20*
CC[N+](CC)(CC(=O)Nc1c(C)cccc1C)Cc1ccccc1	15%	nt	nt	nt	nt	nt
CN(C)S(=O)(=O)N1CCC(Oc2ccc(C(=O)NCCc3cscn3)cc2)CC1	-4%	-5	-13%	5%	2%	-2
Cc1ccc(CNC(=O)CS(=O)(=O)c2ccccc2)cc1	14%	44	-13%	1%	-10%	26*
CCOc1ccc(-c2c(C(=O)N/N=C/c3ccc(O)cc3)nnn2-c2nonc2N)cc1	13%	29	-38%	0%	-7%	-3
C=C(C)Cc1c(C)nc(-c2ccccc2)[nH]c1=O	-1%	38*	-16%	14%	?	18*
CCNC(=O)C1CCCN(Cc2ccc(OCc3ccccc3)cc2)CC1 (stereo not given)	0%	nt	nt	nt	nt	nt
COc1ccccc1CNC(=O)Cn1cccc1C(=O)c1ccccc1C	18%	46*	0%	0%	6%	43*
O/N=C/c1ccnc(SCc2ccc(Cl)cc2)n1	-20%	75*	-28%	-1%	-5%	51*
COc1cc(SC)ccc1C(=O)OCC(=O)NC1CCCCC1	-1%	35	15%	-6%	?	60*
CCC(=O)N1CCN(c2ccc(NC(=O)c3ccc4c(c3)OCO4)cc2)CC1	-13%	-12	6%	5%	?	2
COc1ccc(C(=O)OCC(=O)NC2CCCC2)cc1OC	7%	-5	-5%	0%	3%	-1
O=C(Cn1cnc2c(nnn2-c2cccc(Cl)c2)c1=O)N1CCOCC1	19%	7	2%	0%	8%	3
O=[N+]([O-])c1ccc(Cl)cc1Sc1nc2ccccc2o1	?	17	-19%	-13%	-13%	0
CCCOc1ccc(-c2cnc(SCC(N)=O)nc2N)cc1	21%	22	-13%	-1%	-8%	14
C=CCn1c(O)c(C=Nc2ccc(CN3CCCCC3)cc2)c(=O)[nH]c1=S	1%	13	-4%	1%	-3%	-1
COc1ccc(N2CCN(Cc3cc4c(cc3O)CCC4)CC2)cc1	15µM*	-22	-3%	-1%	2%	-4
COc1ccc(-c2cn3c(n2)sc2cc(C(=O)Nc4ccc(C)c(Cl)c4)ccc23)cc1	nt	nt	nt	nt	17%	nt
CCCCSc1nnc(-c2ccccc2N)c(=O)[nH]1	-2%	77*	-28%	-35%	4%	28*
COc1ccc(S(=O)(=O)N(C)CC(=O)N2CCN(C)CC2)cc1Cl	-3%	3	-15%	1%	?	2
